Measured values: PubChem BioAssay (NCATS)
Inconclusive results are not listed. Activity calls are given as the source filed them. Unless noted, the call rests on the fitted dose curve.

How the values were obtained:
[1] = AP1 Signaling Pathway (AID 357; active means well fitted curve in either direction with a large enough effect, not every such curve was filed as active;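 further: ME-180 reporter cells stimulated with EGF at its EC50 level; on the % scale 0 is the no-effect control and ±100 the full control effect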); conditions: ME-180 AP-1-bla reporter, EGF-induced, beta-lactamase ratio, 5 h; at 7.69 µM (top of the series) unless noted
In short: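 Modulation of EGF-driven AP-1 transcription was assessed with a beta-lactamase reporter in ME-180 cells. Compound and EC50 EGF were co-incubated 5 hours at 37 °C before 2.5-hour CCF4 loading at room temperature and dual-emission reading.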

[2] = target: Cytochrome P450 1A2 (Homo sapiens) (UniProt P05177); experiment: p450-cyp1a2 (AID 410); further: potency means the concentration at half of the fitted maximal effect;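 on activity change, negative = inhibition: -100% = full effect of reference inhibitor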
Chain of Cytochrome P450 1A2 (Homo sapiens) (P05177 whole entry, looked up): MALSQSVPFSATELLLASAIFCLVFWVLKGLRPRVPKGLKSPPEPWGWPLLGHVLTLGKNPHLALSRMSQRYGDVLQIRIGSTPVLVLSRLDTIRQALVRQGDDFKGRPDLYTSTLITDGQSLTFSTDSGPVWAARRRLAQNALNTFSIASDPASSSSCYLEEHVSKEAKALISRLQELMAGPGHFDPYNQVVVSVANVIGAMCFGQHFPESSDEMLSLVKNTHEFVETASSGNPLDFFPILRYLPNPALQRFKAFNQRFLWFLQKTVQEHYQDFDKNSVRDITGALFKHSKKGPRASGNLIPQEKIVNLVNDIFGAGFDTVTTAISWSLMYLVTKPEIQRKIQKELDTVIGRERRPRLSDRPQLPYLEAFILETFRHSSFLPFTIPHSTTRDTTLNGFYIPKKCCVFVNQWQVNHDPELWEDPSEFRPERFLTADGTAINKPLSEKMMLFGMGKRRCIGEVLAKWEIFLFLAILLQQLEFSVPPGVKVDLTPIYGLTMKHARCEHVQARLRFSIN
In short: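 Luminescent demethylation readout: Luciferin-ME (100uM, equal to Km) turned over by 20nM CYP1A2 for 60 min at room temperature after NADPH regeneration addition, following 10 min compound preincubation. Normalization used 57 uM furafylline as full inhibition.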

[3] = NFAT Signaling Pathway (AID 444; active means well fitted curve in either direction with a large enough effect, not every such curve was filed as active;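 further: carbachol stimulus at about its EC50 of 1 µM final; on the % scale 0 is the no-effect control and ±100 the full control effect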); conditions: Jurkat NFAT-bla M1, carbachol, beta-lactamase ratio, 5 h; at 7.69 µM (top of the series) unless noted
In short: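 Jurkat cells carrying an NFAT-driven β-lactamase reporter and co-transfected muscarinic M1 receptor were treated with compound plus carbachol (1 uM final, an EC50 level) for 5 h at 37 °C. CCF4 loading followed for 1 h at RT; 460/530 nm ratio gave %activity.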

[4] = Stat Signaling Pathway (AID 446; active means well fitted curve in either direction with a large enough effect, not every such curve was filed as active;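 further: ME-180 cervical cancer cells given 40 pM IL-6 alongside compound; SIE-controlled beta-lactamase reporter measured as 460/530 nm FRET emission ratio; on the % scale 0 is the no-effect control and ±100 the full control effect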); conditions: ME-180 (cervical carcinoma) SIE beta-lactamase reporter, IL-6 stimulated, 5 h; at 7.69 µM (top of the series) unless noted
In short: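 Overnight-plated ME-180 cells bearing a STAT Inducible Element beta-lactamase reporter; 5 h co-exposure to compound and 40 pM IL-6; values normalized to 300 pM IL-6 and 125 nM JAK inhibitor controls.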

[5] = target: Glucocorticoid receptor (Homo sapiens) (UniProt P04150); experiment: GR-EFC Redistribution (AID 451); conditions: CHO-K1 GR-EFC translocation, beta-gal luminescence, 2 h; further: potency means the concentration at half of the fitted maximal effect
Chain of Glucocorticoid receptor (Homo sapiens) (P04150 whole entry, looked up, the tested form may be a part): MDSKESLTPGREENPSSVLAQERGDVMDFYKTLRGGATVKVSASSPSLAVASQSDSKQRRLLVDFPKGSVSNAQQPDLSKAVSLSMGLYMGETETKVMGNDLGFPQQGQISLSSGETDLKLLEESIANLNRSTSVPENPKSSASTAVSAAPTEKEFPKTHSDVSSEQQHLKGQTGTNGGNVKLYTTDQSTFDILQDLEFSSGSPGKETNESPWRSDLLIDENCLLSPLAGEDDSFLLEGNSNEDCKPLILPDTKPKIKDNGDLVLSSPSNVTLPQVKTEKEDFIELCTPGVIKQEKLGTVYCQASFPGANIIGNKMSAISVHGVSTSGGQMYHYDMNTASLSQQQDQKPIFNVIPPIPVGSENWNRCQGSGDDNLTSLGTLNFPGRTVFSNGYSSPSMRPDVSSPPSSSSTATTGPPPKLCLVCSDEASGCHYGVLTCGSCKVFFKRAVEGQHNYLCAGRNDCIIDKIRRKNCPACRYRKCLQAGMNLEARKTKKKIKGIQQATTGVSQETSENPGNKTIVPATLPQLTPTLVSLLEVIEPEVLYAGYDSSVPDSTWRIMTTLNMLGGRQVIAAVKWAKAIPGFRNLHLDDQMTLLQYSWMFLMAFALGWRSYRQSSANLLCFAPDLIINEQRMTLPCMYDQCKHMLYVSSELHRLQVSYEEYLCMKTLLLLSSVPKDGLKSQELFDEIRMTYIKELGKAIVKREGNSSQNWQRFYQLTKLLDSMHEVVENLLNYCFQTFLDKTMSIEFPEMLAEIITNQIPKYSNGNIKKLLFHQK
In short: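 CHO-K1 cells stably expressing nuclear-localized β-gal enzyme acceptor and GR fused C-terminally to the enzyme donor fragment; ligand-driven nuclear translocation restores β-gal by complementation. Compounds titrated up to 46 uM final, 2 h at 37 °C; luminescence read.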

[6] = target: Mitogen-activated protein kinase 10 (Mus musculus) (UniProt Q61831); experiment: JNK3 AlphaScreen Assay (AID 530; active means well fitted curve in either direction with a large enough effect, not every such curve was filed as active;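 further: kinase came from lysate of stimulated human HepG2 cells; signal reports phosphorylation of biotinylated GST-cJun 1-79 at Ser73 with 10 µM ATP; on the % scale 0 is the no-effect control and ±100 the full control effect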)
In short: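 Phosphorylation of biotinylated GST-cJun(1-79) at Ser73 is measured by AlphaScreen proximity luminescence. Enzyme is JNK3 in HepG2 lysates activated with interleukin-1beta and tumor necrosis factor alpha; ATP is 10 uM final.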

[7] = target: 3',5'-cyclic-AMP phosphodiesterase 4B (Homo sapiens) (UniProt Q07343); experiment: qHTS Assay for Inhibitors of PDE-IV (AID 607; active means well fitted activation curve with a large enough effect in the main read-out, with a control signal flat, not every such curve was filed as active; further: % of control where 0% means no effect)
Chain of 3',5'-cyclic-AMP phosphodiesterase 4B (Homo sapiens) (Q07343 whole entry, looked up): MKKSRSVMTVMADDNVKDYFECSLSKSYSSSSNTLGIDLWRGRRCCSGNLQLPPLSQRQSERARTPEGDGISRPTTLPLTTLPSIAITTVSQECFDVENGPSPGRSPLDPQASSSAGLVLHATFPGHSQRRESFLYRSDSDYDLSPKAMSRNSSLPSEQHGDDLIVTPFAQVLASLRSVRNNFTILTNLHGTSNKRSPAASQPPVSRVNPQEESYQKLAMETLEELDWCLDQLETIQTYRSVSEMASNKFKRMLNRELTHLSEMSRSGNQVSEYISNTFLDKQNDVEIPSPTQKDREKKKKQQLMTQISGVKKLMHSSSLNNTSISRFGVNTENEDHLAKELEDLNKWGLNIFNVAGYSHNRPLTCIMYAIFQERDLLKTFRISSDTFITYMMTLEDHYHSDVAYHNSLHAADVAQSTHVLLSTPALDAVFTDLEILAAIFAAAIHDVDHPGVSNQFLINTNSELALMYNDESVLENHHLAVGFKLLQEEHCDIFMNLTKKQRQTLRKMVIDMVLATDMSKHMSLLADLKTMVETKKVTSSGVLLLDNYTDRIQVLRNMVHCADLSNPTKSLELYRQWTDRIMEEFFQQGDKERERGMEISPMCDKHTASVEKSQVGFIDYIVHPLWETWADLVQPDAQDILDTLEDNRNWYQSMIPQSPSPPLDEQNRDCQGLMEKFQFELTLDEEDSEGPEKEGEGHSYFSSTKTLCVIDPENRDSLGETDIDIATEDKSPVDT
In short: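 Live HEK293 cells with a modified cyclic nucleotide-gated (CNG) channel report intracellular cAMP via membrane-potential dye fluorescence (ex 535/em 590 nm). Endogenous PDE-IV was targeted. Compounds were tested at up to 22.9 uM final; RO 20-1724 100 uM served as control.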

[8] = qHTS Assay for Lipid Storage Modulators (AID 1519); conditions: Drosophila S3 cells, BODIPY lipid droplet/cell ratio, laser cytometry, cells loaded with oleic acid; for activity change, negative = inhibition: at 57.5 µM (top of the series)
In short: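 Cells seeded at 5,000 per well were treated with compounds over a concentration series and loaded with oleic acid (400 uM, as added). Lipid droplet fluorescence (488 nm excitation, 500-530 nm channel) was read by laser-scanning cytometry and normalized to 20 uM Triacsin C.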

[9] = Primary qHTS for small molecule stabilizers of the endoplasmic reticulum resident proteome: Secreted ER Calcium Modulated Protein (SERCaMP) assay (AID 1508630; active means well fitted curve in the direction sought with a large enough effect; an effect the other way counts as inactive or inconclusive; further: on the % scale 0 is the no-effect control and ±100 the full control effect)
In short: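 The SH-SY5Y reporter protocol was run at 3 concentrations up to 38.3 uM (primary) or 11 concentrations (follow-up): 16 h compound, 100 nM thapsigargin for 4 h, then extracellular luciferase luminescence.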

[10] = target: Lysosomal acid glucosylceramidase (Homo sapiens) (UniProt P04062); experiment: Glucocerebrosidase-p2 (AID 348; in the data active means potency below about 10 µM; further: potency means the concentration at half of the fitted maximal effect); conditions: purified GBA, blue fluorogenic substrate, 40 min
Chain of Lysosomal acid glucosylceramidase (Homo sapiens) (P04062 whole entry, looked up): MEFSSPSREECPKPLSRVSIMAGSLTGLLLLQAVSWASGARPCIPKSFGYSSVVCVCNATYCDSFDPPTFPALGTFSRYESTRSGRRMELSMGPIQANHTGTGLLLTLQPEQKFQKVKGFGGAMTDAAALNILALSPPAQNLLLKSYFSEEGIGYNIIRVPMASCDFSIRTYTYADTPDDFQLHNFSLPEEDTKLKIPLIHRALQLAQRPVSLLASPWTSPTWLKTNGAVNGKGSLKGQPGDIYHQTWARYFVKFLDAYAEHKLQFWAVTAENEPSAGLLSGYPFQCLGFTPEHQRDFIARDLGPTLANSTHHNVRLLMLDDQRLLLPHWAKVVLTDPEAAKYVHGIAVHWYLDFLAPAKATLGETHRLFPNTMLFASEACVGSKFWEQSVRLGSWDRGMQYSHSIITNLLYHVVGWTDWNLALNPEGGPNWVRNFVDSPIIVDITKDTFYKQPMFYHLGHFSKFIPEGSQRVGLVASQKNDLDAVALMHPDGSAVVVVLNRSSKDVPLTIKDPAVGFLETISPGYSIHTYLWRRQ
In short: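 Normal human glucocerebrosidase (0.2 nM) with blue fluorogenic substrate (80 uM final) in citrate/phosphate pH 5.9 with 10mM sodium taurocholate, 0.01% tween-20; 40 min RT, NaOH/glycine stop; fluorescence Ex 365/Em 440; AC50 from a titration from 0.6 nM upwards.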

[11] = target: Glucocorticoid receptor (Homo sapiens) (UniProt P04150); experiment: GR-GFP Redistribution (AID 450;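 active means compounds whose dose series gives a full or clear partial fitted curve of increased nuclear translocation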; further: potency means the concentration at half of the fitted maximal effect); conditions: U2OS GR-GFP nuclear translocation, laser cytometry, 2 h
[12] = target: Cytochrome P450 3A4 (Homo sapiens) (UniProt P08684); experiment: qHTS Assay for Activators of Cytochrome P450 3A4 (AID 885; active means well fitted curve in the direction sought with a large enough effect; an effect the other way counts as inactive or inconclusive; further: nearly all actives have a fitted effect of over 65% in size)
Chain of Cytochrome P450 3A4 (Homo sapiens) (P08684 whole entry, looked up): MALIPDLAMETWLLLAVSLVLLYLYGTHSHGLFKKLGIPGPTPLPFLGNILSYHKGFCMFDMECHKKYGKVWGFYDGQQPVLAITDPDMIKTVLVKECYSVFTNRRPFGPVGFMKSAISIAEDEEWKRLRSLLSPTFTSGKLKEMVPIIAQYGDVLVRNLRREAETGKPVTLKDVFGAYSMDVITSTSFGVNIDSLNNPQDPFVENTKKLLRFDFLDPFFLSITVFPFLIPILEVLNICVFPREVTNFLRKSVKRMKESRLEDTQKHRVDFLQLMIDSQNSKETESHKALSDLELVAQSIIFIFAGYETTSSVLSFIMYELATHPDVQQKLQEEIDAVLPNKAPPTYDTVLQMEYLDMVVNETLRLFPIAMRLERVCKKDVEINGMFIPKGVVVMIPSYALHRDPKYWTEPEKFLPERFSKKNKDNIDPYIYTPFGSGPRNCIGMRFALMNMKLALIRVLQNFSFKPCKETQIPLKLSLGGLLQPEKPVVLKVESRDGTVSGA
In short: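 Using 20nM recombinant human CYP3A4 in potassium phosphate (200mM), substrate Luciferin-PPXE at 25uM, luminescent luciferin detection followed a 60-min RT NADPH reaction; data scaled to 57 uM ketoconazole.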

[13] = Confirmation and Secondary Assay for Modulators of Hemoglobin Beta Chain Splicing at IVS2 654 locus (AID 910; active means well fitted curve in the direction sought with a large enough effect; an effect the other way counts as inactive or inconclusive;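 further: per-well total GFP intensity by laser scanning cytometry after 2-day treatment; % of control where 0% means no effect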)
In short: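 HeLa cells stably carrying EGFP interrupted by mutant beta-globin IVS2-654 intron (CMV-driven) were treated with compound for 2 days at 37C; corrected splicing was scored as total peak GFP intensity per well (488 nm excitation, 500-520 nm emission).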

[14] = Confirmation and Secondary Assay for Modulators of Hemoglobin Beta Chain Splicing at IVS2 705 locus (AID 930; active means well fitted curve in the direction sought with a large enough effect; an effect the other way counts as inactive or inconclusive;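 further: HeLa cells stably expressing the EGFP-705 splicing reporter; GFP fluorescence per well restored by corrected splicing of the IVS2-705 intron in EGFP; % of control where 0% means no effect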)
In short: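 Assay measures total GFP intensity per well in HeLa EGFP-705 cells after 2 days with compound; mis-splicing normally truncates EGFP, so fluorescence indicates corrected splicing.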

[15] = target: Ubiquitin carboxyl-terminal hydrolase 1 (Homo sapiens) (UniProt O94782); experiment: Inhibitors of USP1/UAF1: Pilot qHTS (AID 504865; active means well fitted curve in the direction sought with a large enough effect; an effect the other way counts as inactive or inconclusive;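 further: rhodamine fluorescence freed from ubiquitin-rhodamine substrate followed over time; top concentration of the series differs between compounds; on the % scale 0 is the no-effect control and ±100 the full control effect; nearly all actives have a fitted effect of over 35% in size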)
Chain of Ubiquitin carboxyl-terminal hydrolase 1 (Homo sapiens) (O94782 whole entry, looked up): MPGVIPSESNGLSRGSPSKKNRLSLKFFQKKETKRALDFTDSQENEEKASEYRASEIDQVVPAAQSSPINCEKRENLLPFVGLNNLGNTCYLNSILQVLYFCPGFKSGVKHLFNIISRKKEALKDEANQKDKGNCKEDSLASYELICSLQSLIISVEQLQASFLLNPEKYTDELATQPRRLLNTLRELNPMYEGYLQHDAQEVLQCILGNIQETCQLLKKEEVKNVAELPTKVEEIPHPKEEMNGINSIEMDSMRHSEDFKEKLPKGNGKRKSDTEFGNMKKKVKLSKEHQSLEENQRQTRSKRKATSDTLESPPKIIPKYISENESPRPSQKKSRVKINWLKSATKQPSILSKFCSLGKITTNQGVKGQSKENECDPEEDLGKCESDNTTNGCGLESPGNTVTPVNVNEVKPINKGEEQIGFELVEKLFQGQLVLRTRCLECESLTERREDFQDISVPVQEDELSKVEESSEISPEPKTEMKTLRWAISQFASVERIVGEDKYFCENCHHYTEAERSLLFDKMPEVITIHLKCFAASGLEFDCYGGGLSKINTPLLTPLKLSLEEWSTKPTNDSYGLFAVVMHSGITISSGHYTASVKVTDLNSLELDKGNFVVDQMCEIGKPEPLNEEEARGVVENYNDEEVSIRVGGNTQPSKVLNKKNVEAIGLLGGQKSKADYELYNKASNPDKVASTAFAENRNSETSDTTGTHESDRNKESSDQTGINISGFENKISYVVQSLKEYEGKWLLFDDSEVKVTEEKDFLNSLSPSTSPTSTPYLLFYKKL
In short: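 In 50mM HEPES pH 7.8 containing 0.5mM EDTA, 1mM TCEP, 0.1 mg/ml BSA and 0.01% Tween-20, 1nM USP1/UAF1 is exposed to compound for 15 min, then Ub-Rho (150nM final) is added and fluorescence is read over time.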

[16] = target: Cytochrome P450 3A4 (Homo sapiens) (UniProt P08684); experiment: qHTS Assay for Inhibitors and Substrates of Cytochrome P450 3A4 (AID 884; active means well fitted curve in the direction sought with a large enough effect; an effect the other way counts as inactive or inconclusive; further: nearly all actives have a fitted effect of over 50% in size; further: potency means the concentration at half of the fitted maximal effect)
In short: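 Luminescent readout of luciferin produced by CYP3A4 (20 nM) dealkylation of Luciferin-PPXE, 25 uM (its KM). NADPH-driven reaction ran 60 min at RT after 10 min compound preincubation; data scaled to 57 uM ketoconazole as 100% inhibition.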

[17] = target: Cytochrome P450 2D6 (Homo sapiens) (UniProt P10635); experiment: qHTS Assay for Inhibitors and Substrates of Cytochrome P450 2D6 (AID 891; active means well fitted curve in the direction sought with a large enough effect; an effect the other way counts as inactive or inconclusive; further: potency means the concentration at half of the fitted maximal effect; nearly all actives have a fitted effect of over 60% in size)
Chain of Cytochrome P450 2D6 (Homo sapiens) (P10635 whole entry, looked up): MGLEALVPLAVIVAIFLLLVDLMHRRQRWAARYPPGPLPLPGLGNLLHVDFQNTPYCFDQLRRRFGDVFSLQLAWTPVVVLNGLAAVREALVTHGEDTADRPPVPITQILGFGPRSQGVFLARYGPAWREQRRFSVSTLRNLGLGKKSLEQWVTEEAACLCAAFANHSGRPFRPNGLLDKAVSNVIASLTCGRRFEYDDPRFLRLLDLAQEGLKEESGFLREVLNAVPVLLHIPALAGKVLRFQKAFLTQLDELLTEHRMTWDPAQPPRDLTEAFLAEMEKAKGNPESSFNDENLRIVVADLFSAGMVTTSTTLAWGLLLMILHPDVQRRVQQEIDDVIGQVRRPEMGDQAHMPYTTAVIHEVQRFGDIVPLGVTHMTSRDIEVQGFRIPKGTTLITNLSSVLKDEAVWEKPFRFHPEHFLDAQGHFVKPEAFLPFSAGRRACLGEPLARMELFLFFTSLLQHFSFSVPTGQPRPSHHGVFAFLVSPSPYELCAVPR
In short: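 Luminescent read-out of luciferin formed by 5 nM human CYP2D6 demethylating 30 uM Luciferin-ME EGE (Km level) over 60 min at room temperature after NADPH regeneration addition. Data normalized to full inhibition by 1.43 uM quinidine.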

[18] = measured here: cell count channel max response
[19] = measured here: lipid channel max response

Q: For `Cc1noc(C)c1C(=O)N1CCC2(CCCN(C(=O)Nc3ccccc3)C2)CC1`, which activity change, negative = inhibition [1] is on record?
A: Its activity change, negative = inhibition is -21% (inactive).

Q: What about the Potency [2] of the same compound?
A: Its Potency is 12.6 µM (active).

Q: And the activity change, negative = inhibition [3]?
A: The activity change, negative = inhibition was 0.607% (inactive).

Q: And the activity, negative = inhibition [4]?
A: The activity, negative = inhibition was -8.55% (inactive).

Q: And the Potency [5]?
A: Its Potency is > 46 µM (inactive).

Q: And the Potency [6]?
A: The Potency was “inactive”.

Q: What about the Potency [7] of the same compound?
A: The Potency was “inactive”.

Q: What about the activity change, negative = inhibition [8] of the same compound?
A: Its activity change, negative = inhibition is 2.45% (inactive).

Q: What about the max response [8, 18] of the same compound?
A: Its max response is 20.4%.

Q: And the max response [8, 19]?
A: The max response was 27.5%.

Q: What about the outcome [9] of the same compound?
A: The outcome was “inactive”.

Q: With `COc1ccc(CNc2nc(-c3ccc(C(=O)N(C)C)cc3)nc3ccccc23)c(OC)c1` as the compound, how does the Potency [10] read?
A: Its Potency is > 11.4 µM (inactive).

Q: And the Potency [2]?
A: The Potency was 15.8 µM (active).

Q: And the Potency [11]?
A: Its Potency is > 46 µM (inactive).

Q: What about the Potency [5] of the same compound?
A: The Potency was > 46 µM (inactive).

Q: And the Potency [6]?
A: The Potency was “inactive”.

Q: And the Potency [12]?
A: The Potency was “inactive”.

Q: What about the Potency [13] of the same compound?
A: The Potency was “inactive”.

Q: And the outcome [14]?
A: Its outcome is “inactive”.

Q: What about the activity change, negative = inhibition [8] of the same compound?
A: Its activity change, negative = inhibition is 6.93% (inactive).

Q: What about the max response [8, 18] of the same compound?
A: Its max response is -11.3%.

Q: And the max response [8, 19]?
A: The max response was 8.44%.

Q: What about the Potency [15] of the same compound?
A: Its Potency is “inactive”.

Q: What about the outcome [9] of the same compound?
A: The outcome was “inactive”.

Q: What does the source list for `Cc1noc(C)c1-c1nc(N2CCOCC2)c2ccccc2n1`?
A: activity change, negative = inhibition [1]: -9.5% (inactive); Potency [2]: 0.316 µM (active); activity change, negative = inhibition [3]: 16.1% (inactive); activity, negative = inhibition [4]: 19.8% (inactive); Potency [11]: > 46 µM (inactive); Potency [5]: > 46 µM (inactive); Potency [6]: inactive; Potency [7]: inactive; Potency [16]: 6.31 µM (active); Potency [12]: inactive; Potency [13]: inactive; outcome [14]: inactive; activity change, negative = inhibition [8]: 2.85% (inactive); max response [8, 18]: 6.88%; max response [8, 19]: 9.54%; outcome [9]: inactive

Q: With `COc1ccc(C(=O)N2CCC3(CCN(CC(C)C)CC3)CC2)cc1` as the compound, how does the Potency [10] read?
A: The Potency was > 11.4 µM (inactive).

Q: What about the activity, negative = inhibition [4] of the same compound?
A: Its activity, negative = inhibition is -2.75% (inactive).

Q: And the Potency [5]?
A: The Potency was > 46 µM (inactive).

Q: What about the Potency [6] of the same compound?
A: Its Potency is “inactive”.

Q: What about the Potency [7] of the same compound?
A: Its Potency is “inactive”.

Q: What about the activity change, negative = inhibition [8] of the same compound?
A: The activity change, negative = inhibition was -2.62% (inactive).

Q: And the max response [8, 18]?
A: The max response was -10.1%.

Q: And the max response [8, 19]?
A: Its max response is -11.3%.

Q: And the outcome [9]?
A: Its outcome is “inactive”.

Q: Which Potency [10] does the source give for `COc1ccc(C(=O)N2CCC3(CCCN(C(c4ccccc4)c4ccccc4)C3)CC2)cc1` here?
A: The Potency was > 11.4 µM (inactive).

Q: And the activity, negative = inhibition [4]?
A: Its activity, negative = inhibition is 18.3% (inactive).

Q: What about the Potency [5] of the same compound?
A: Its Potency is > 46 µM (inactive).

Q: What about the Potency [6] of the same compound?
A: Its Potency is “inactive”.

Q: What about the activity change, negative = inhibition [8] of the same compound?
A: Its activity change, negative = inhibition is -5.74% (inactive).

Q: What about the max response [8, 18] of the same compound?
A: The max response was 2.37%.

Q: And the max response [8, 19]?
A: Its max response is -2.89%.

Q: What about the outcome [9] of the same compound?
A: Its outcome is “inactive”.

Q: Which results are given for `COc1ccc(-n2c(=O)c(-c3cccs3)nc3cnc(N4CCNCC4)nc32)cc1`?
A: Potency [10]: > 11.4 µM (inactive); Potency [2]: 5.01 µM (active); Potency [11]: > 9.22 µM (inactive); Potency [5]: > 46 µM (inactive); Potency [6]: inactive; Potency [7]: inactive; Potency [12]: inactive; activity change, negative = inhibition [8]: 2.69% (inactive); max response [8, 18]: 3.53%; max response [8, 19]: 6.61%; outcome [9]: inactive

Q: What does the source list for `O=C(c1cccc(F)c1)N1CCC2(CC1)CCN(c1ccncc1)CC2`?
A: Potency [10]: > 11.4 µM (inactive); activity, negative = inhibition [4]: 24% (inactive); Potency [5]: > 46 µM (inactive); Potency [6]: inactive; Potency [16]: inactive; activity change, negative = inhibition [8]: -0.521% (inactive); max response [8, 18]: -17.2%; max response [8, 19]: -16.4%; outcome [9]: inactive

Q: For `COc1ccc(C(=O)N2CCC3(CCCN(Cc4ccccc4)C3)CC2)cc1`, which Potency [10] is on record?
A: The Potency was > 11.4 µM (inactive).

Q: And the Potency [2]?
A: The Potency was “inactive”.

Q: And the activity, negative = inhibition [4]?
A: Its activity, negative = inhibition is -10.9% (inactive).

Q: And the Potency [5]?
A: The Potency was > 46 µM (inactive).

Q: And the Potency [6]?
A: Its Potency is “inactive”.

Q: And the Potency [7]?
A: The Potency was “inactive”.

Q: What about the Potency [12] of the same compound?
A: Its Potency is “inactive”.

Q: And the Potency [17]?
A: The Potency was 7.94 µM (active).

Q: And the activity change, negative = inhibition [8]?
A: The activity change, negative = inhibition was 4.53% (inactive).

Q: What about the max response [8, 18] of the same compound?
A: Its max response is 1.31%.

Q: What about the max response [8, 19] of the same compound?
A: Its max response is 6.86%.

Q: And the outcome [9]?
A: The outcome was “inactive”.
